Test results as given in PubChem BioAssay (NCI).
Compounds without any hit were thinned out: in the full panel of roughly 83,000, 20% have a hit.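 The endpoint reported here, percent growth, reads 100 for growth as untreated, 0 for no net growth and -100 for all cells dead.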 Activity calls are given as the source filed them. The calls were made as follows: active = growth percent below 10; inactive = the rest.

Experiments:
Assay in all cases: NCI-60 one-dose screen, 48 h (100 = growth as untreated, 0 = no growth, -100 = all killed)
Details in all cases: 10 µM unless noted
SR leukemia = test system: SR leukemia
RPMI-8226 leukemia = test system: RPMI-8226 leukemia
OVCAR-8 ovarian = test system: OVCAR-8 ovarian
OVCAR-5 ovarian = test system: OVCAR-5 ovarian
OVCAR-4 ovarian = test system: OVCAR-4 ovarian
SK-OV-3 ovarian = test system: SK-OV-3 ovarian
IGROV1 ovarian = test system: IGROV1 ovarian
OVCAR-3 ovarian = test system: OVCAR-3 ovarian
HS 578T breast = test system: HS 578T breast
NCI/ADR-RES ovarian = test system: NCI/ADR-RES ovarian
T-47D breast = test system: T-47D breast
BT-549 breast = test system: BT-549 breast
MDA-MB-435 melanoma = test system: MDA-MB-435 melanoma
SW-620 colon = test system: SW-620 colon
MCF7 breast = test system: MCF7 breast
HCT-116 colon = test system: HCT-116 colon
HCC-2998 colon = test system: HCC-2998 colon
KM12 colon = test system: KM12 colon

Measured: growth

COc1ccccc1N1CCN(C(=O)c2ccc3nc(NC(=O)c4ccc(NCCc5ccccc5)c([N+](=O)[O-])c4)sc3c2)CC1
inactive: RPMI-8226 leukemia 92.3% | OVCAR-8 ovarian 81.6% | OVCAR-5 ovarian 93.6% | SK-OV-3 ovarian 92.4% | IGROV1 ovarian 91.8% | OVCAR-3 ovarian 70.3% | HS 578T breast 48.5% | NCI/ADR-RES ovarian 89.6% | T-47D breast 73.2% | BT-549 breast 80.3% | MDA-MB-435 melanoma 89.4% | SW-620 colon 75.1% | MCF7 breast 70.8% | HCT-116 colon 57.7% | HCC-2998 colon 110% | KM12 colon 79%
active: SR leukemia 3.74% | OVCAR-4 ovarian 2.92%

COc1ccc(-c2nc(SC)nc(N3CCOCC3)c2C#N)cc1
inactive: SR leukemia 78.9% | RPMI-8226 leukemia 91.2% | OVCAR-8 ovarian 98.1% | OVCAR-5 ovarian 99.7% | OVCAR-4 ovarian 100% | SK-OV-3 ovarian 89.4% | IGROV1 ovarian 85% | OVCAR-3 ovarian 98.5% | HS 578T breast 98.4% | NCI/ADR-RES ovarian 94% | T-47D breast 72.9% | BT-549 breast 83.7% | MDA-MB-435 melanoma 99.3% | SW-620 colon 103% | MCF7 breast 90.6% | HCT-116 colon 103% | HCC-2998 colon 99.7% | KM12 colon 99.9%

CCn1ccnc1C(=O)/C=C/c1ccc(CC(=O)Nc2ccc(F)cc2)cc1
inactive: SR leukemia 14.8% | OVCAR-5 ovarian 44.5% | OVCAR-4 ovarian 35.4% | SK-OV-3 ovarian 86.6% | IGROV1 ovarian 32.3% | HS 578T breast 52.5% | T-47D breast 24.5% | MDA-MB-435 melanoma 20% | MCF7 breast 25.2% | HCC-2998 colon 78.8%
active: RPMI-8226 leukemia 2.37% | OVCAR-8 ovarian -2.13% | OVCAR-3 ovarian -4.68% | NCI/ADR-RES ovarian 4.48% | BT-549 breast 4.63% | SW-620 colon 6.04% | HCT-116 colon 1.33% | KM12 colon -14.3%

CC(C)CCSc1nc(NNC(N)=O)c(C#N)c(-c2ccccc2)n1
inactive: SR leukemia 105% | RPMI-8226 leukemia 99.4% | OVCAR-8 ovarian 104% | OVCAR-5 ovarian 97.8% | OVCAR-4 ovarian 113% | SK-OV-3 ovarian 107% | IGROV1 ovarian 103% | OVCAR-3 ovarian 108% | HS 578T breast 112% | NCI/ADR-RES ovarian 102% | T-47D breast 99.9% | BT-549 breast 46.7% | MDA-MB-435 melanoma 109% | SW-620 colon 112% | MCF7 breast 103% | HCT-116 colon 38.3% | HCC-2998 colon 102% | KM12 colon 110%

C=C(C)[C@@H]1CC[C@]2(C(=O)N3CCN(C)CC3)CC[C@]3(C)[C@H](CC[C@@H]4[C@@]5(C)CCC(=O)C(C)(C)[C@@H]5CC[C@]43C)[C@@H]12
inactive: RPMI-8226 leukemia 78.1% | OVCAR-8 ovarian 87.1% | OVCAR-5 ovarian 92.5% | OVCAR-4 ovarian 83.5% | SK-OV-3 ovarian 104% | IGROV1 ovarian 89.2% | OVCAR-3 ovarian 74% | HS 578T breast 95.3% | NCI/ADR-RES ovarian 74.6% | T-47D breast 65.3% | BT-549 breast 96.8% | MDA-MB-435 melanoma 92% | SW-620 colon 73.5% | MCF7 breast 59.2% | HCT-116 colon 31.2% | HCC-2998 colon 82.1% | KM12 colon 80.6%
active: SR leukemia -12.1%

COc1cc2nc(-c3ccc(-c4nn[nH]n4)cc3)[nH]c(=O)c2cc1OC
inactive: SR leukemia 97.8% | RPMI-8226 leukemia 81.8% | OVCAR-8 ovarian 105% | OVCAR-5 ovarian 99.4% | OVCAR-4 ovarian 115% | SK-OV-3 ovarian 108% | IGROV1 ovarian 108% | OVCAR-3 ovarian 112% | HS 578T breast 110% | NCI/ADR-RES ovarian 101% | T-47D breast 102% | BT-549 breast 251% | MDA-MB-435 melanoma 105% | SW-620 colon 107% | MCF7 breast 98.9% | HCT-116 colon 104% | HCC-2998 colon 114% | KM12 colon 126%

O=C(c1ccccc1)N1N=C(c2ccc(-n3ccc(C(F)(F)F)n3)cc2)CC1c1ccc[nH]1 (stereo not drawn)
inactive: SR leukemia 66.7% | RPMI-8226 leukemia 74.7% | OVCAR-8 ovarian 93.7% | OVCAR-5 ovarian 83.4% | OVCAR-4 ovarian 110% | SK-OV-3 ovarian 128% | IGROV1 ovarian 95.8% | OVCAR-3 ovarian 103% | HS 578T breast 95.4% | NCI/ADR-RES ovarian 90.2% | T-47D breast 73.5% | BT-549 breast 116% | MDA-MB-435 melanoma 96% | SW-620 colon 98.9% | MCF7 breast 91.5% | HCT-116 colon 93.7% | HCC-2998 colon 115% | KM12 colon 79.7%

O=C(Nc1cccc(C2=NCCN2)c1)c1ccc(OCCCOc2ccc(C(=O)Nc3cccc(C4=NCCN4)c3)cc2)cc1
inactive: SR leukemia 11.9% | OVCAR-8 ovarian 55% | OVCAR-5 ovarian 24.8% | OVCAR-4 ovarian 13.2% | SK-OV-3 ovarian 31.6% | HS 578T breast 35.6% | NCI/ADR-RES ovarian 104% | T-47D breast 18% | BT-549 breast 35.2% | SW-620 colon 14.8% | KM12 colon 14.2%
active: RPMI-8226 leukemia -3.7% | IGROV1 ovarian -40.2% | OVCAR-3 ovarian 5.65% | MDA-MB-435 melanoma -72% | MCF7 breast 0.803% | HCT-116 colon 6.6% | HCC-2998 colon -13.3%

COc1ccc(C(=O)c2cc(C)c(OC)c(C)c2)c(OC)c1N(C(=O)C(Cl)Cl)C(=O)C(Cl)Cl
inactive: SR leukemia 20.7% | RPMI-8226 leukemia 19.9% | OVCAR-8 ovarian 16% | OVCAR-5 ovarian 33.1% | OVCAR-4 ovarian 62.1% | IGROV1 ovarian 31.3% | HS 578T breast 22.1% | T-47D breast 52.4% | SW-620 colon 19% | MCF7 breast 13.4% | HCC-2998 colon 14.7%
active: SK-OV-3 ovarian 1.2% | OVCAR-3 ovarian -13.4% | NCI/ADR-RES ovarian -1.2% | BT-549 breast 5.7% | MDA-MB-435 melanoma -37.5% | HCT-116 colon 4.88% | KM12 colon 5.55%

O=C1Nc2cc(-c3ccncc3)ccc2/C1=C/c1ccc[nH]1
active: T-47D breast -20.9%
inactive: SR leukemia 15% | RPMI-8226 leukemia 81.8% | OVCAR-8 ovarian 101% | OVCAR-5 ovarian 76.9% | OVCAR-4 ovarian 37.3% | SK-OV-3 ovarian 93.3% | IGROV1 ovarian 80.8% | OVCAR-3 ovarian 85.2% | HS 578T breast 107% | NCI/ADR-RES ovarian 94.6% | BT-549 breast 24.4% | MDA-MB-435 melanoma 100% | SW-620 colon 105% | MCF7 breast 21% | HCT-116 colon 57.2% | HCC-2998 colon 72.2% | KM12 colon 33.1%

CCOC(=O)c1c(O)cc(-c2ccccc2)cc1-c1sc(N(C)Cc2ccccc2)nc1Cl
inactive: SR leukemia 93.4% | RPMI-8226 leukemia 95.2% | OVCAR-8 ovarian 97.8% | OVCAR-5 ovarian 89.4% | OVCAR-4 ovarian 102% | SK-OV-3 ovarian 95.7% | IGROV1 ovarian 108% | OVCAR-3 ovarian 106% | HS 578T breast 88.6% | NCI/ADR-RES ovarian 102% | T-47D breast 93.5% | BT-549 breast 42.7% | MDA-MB-435 melanoma 101% | SW-620 colon 96.5% | MCF7 breast 94% | HCC-2998 colon 103% | KM12 colon 104%
active: HCT-116 colon -85.6%

Fc1ccc2nc3c(cc2c1)CSc1nnc(-c2ccc[nH]c2=S)n1N3
inactive: SR leukemia 90.4% | RPMI-8226 leukemia 95.5% | OVCAR-8 ovarian 105% | OVCAR-5 ovarian 95.4% | OVCAR-4 ovarian 91.5% | SK-OV-3 ovarian 86.9% | IGROV1 ovarian 86.7% | OVCAR-3 ovarian 109% | HS 578T breast 96.3% | NCI/ADR-RES ovarian 103% | T-47D breast 84.1% | BT-549 breast 97.7% | MDA-MB-435 melanoma 103% | SW-620 colon 93.5% | MCF7 breast 98.7% | HCT-116 colon 92.7% | HCC-2998 colon 103% | KM12 colon 106%

Cc1ccc(C(c2c(O)c3cc(Br)ccc3[nH]c2=O)c2c(O)c3cc(Br)ccc3[nH]c2=O)cc1
inactive: SR leukemia 97.3% | RPMI-8226 leukemia 73.2% | OVCAR-8 ovarian 96% | OVCAR-5 ovarian 104% | OVCAR-4 ovarian 81.7% | SK-OV-3 ovarian 86.1% | IGROV1 ovarian 89.6% | OVCAR-3 ovarian 86.7% | HS 578T breast 82.4% | NCI/ADR-RES ovarian 101% | T-47D breast 71.6% | BT-549 breast 87.4% | MDA-MB-435 melanoma 86.3% | SW-620 colon 102% | MCF7 breast 80.2% | HCT-116 colon 82.4% | HCC-2998 colon 94.4% | KM12 colon 88.2%

Cc1nc2sc(C(=O)Nc3ccccc3)c(N)c2cc1C(=O)c1ccc(C(F)(F)F)cc1
inactive: SR leukemia 81.9% | RPMI-8226 leukemia 102% | OVCAR-8 ovarian 101% | OVCAR-5 ovarian 97.9% | OVCAR-4 ovarian 87.3% | SK-OV-3 ovarian 69.3% | IGROV1 ovarian 101% | OVCAR-3 ovarian 110% | HS 578T breast 85.6% | NCI/ADR-RES ovarian 99% | T-47D breast 97.2% | BT-549 breast 100% | MDA-MB-435 melanoma 94.1% | SW-620 colon 99.5% | MCF7 breast 90.7% | HCT-116 colon 76.8% | HCC-2998 colon 104% | KM12 colon 108%

N/C(=N\N=C\c1cc2ccccc2s1)N/N=C/c1cc2ccccc2s1
active: HCT-116 colon -69.7%
inactive: SR leukemia 96.8% | RPMI-8226 leukemia 99.8% | OVCAR-8 ovarian 107% | OVCAR-5 ovarian 104% | OVCAR-4 ovarian 102% | SK-OV-3 ovarian 94.3% | IGROV1 ovarian 93.7% | OVCAR-3 ovarian 107% | HS 578T breast 102% | NCI/ADR-RES ovarian 103% | T-47D breast 95.5% | BT-549 breast 78.5% | MDA-MB-435 melanoma 106% | SW-620 colon 103% | MCF7 breast 82.7% | HCC-2998 colon 103% | KM12 colon 103%

CC[C@H](C)[C@@H]1NC(=O)[C@H](Cc2ccc(O)cc2)N(C)C(=O)[C@H](Cc2ccccc2)NC(=O)CN(C)C(=O)[C@@H]2CCCN2C(=O)[C@@H](Cc2ccccc2)N(C)C(=O)[C@H](CC(C)C)NC1=O
inactive: NCI/ADR-RES ovarian 70.7% | BT-549 breast 69.7%
active: SR leukemia 4.5% | RPMI-8226 leukemia -33.3% | OVCAR-8 ovarian 5.34% | OVCAR-5 ovarian -7.89% | OVCAR-4 ovarian -4.8% | SK-OV-3 ovarian 4.76% | IGROV1 ovarian -8.42% | OVCAR-3 ovarian -10.7% | HS 578T breast -12% | T-47D breast 0.772% | MDA-MB-435 melanoma -46.3% | SW-620 colon 3.59% | MCF7 breast -25% | HCT-116 colon 1.24% | HCC-2998 colon -23.9% | KM12 colon 1.4%
